Screening results deposited in PubChem BioAssay by several laboratories.
Shown are actives, neighbours in structure and some others; about 3.9% of the full set was active somewhere.
H9c2 protect = modulators protecting cardiomyocytes from myocardial damage | hit rate 0.63% among 360,000 | AID 588492 | H9c2 cardiomyocytes, H2O2 injury protection, ATPLite, 2 h | protection from H2O2 cell death, % at 20 µM;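 active = compounds giving at least 50% protection of heart cells from peroxide-induced death in the single-dose screen, raw or plate-pattern-corrected value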;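 also: 0% = DMSO wells with peroxide and 100% = DMSO wells without peroxide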
UBC9 SUMO inh = inhibitors of human SUMOylation (UBC9). HTRF SUMOylation assay, SAE1/SAE2 + UBC9, in vitro. inhibition, % at 35 µM. hit rate 0.36% among 290,000. AID 2006; in the data active = inhibition above about 50%, passing the limit was not always enough; inconclusive = no clear call, values can overlap the other calls
Target sequence (P63279 whole entry, looked up): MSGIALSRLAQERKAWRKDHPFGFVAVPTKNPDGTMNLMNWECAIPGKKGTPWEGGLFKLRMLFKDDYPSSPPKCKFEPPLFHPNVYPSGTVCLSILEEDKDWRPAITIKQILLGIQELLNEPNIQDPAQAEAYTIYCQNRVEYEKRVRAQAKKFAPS
ALR inh = inhibitors of human sulfhydryl oxidase ALR. P55789. purified ALR, DTT oxidation, H2O2 HRP-luminol luminescence. inhibition, % (no concentration beside the values). hit rate 3.8% among 290,000. AID 485317;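 active = mean replicate inhibition above about 79%, with every replicate also reaching it, limit read from the data; inconclusive = only one of the two criteria met; inactive = mean below limit and not every replicate reaching it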
NTR1 agonist = agonists of human neurotensin receptor NTR1; hit rate 0.17% among 330,000; AID 493036; NTR1-U2OS beta-arrestin-GFP spot imaging, agonist mode; activation, % at 20 µM;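 active = activation at or above 40% of the spot to cytoplasm intensity ratio, with at least 20 cells analyzed; inconclusive = wells under 20 cells, flagged as cytotoxic or low count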;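 also: 0% = DMSO without peptide and 100% = 100 nM NTR1 peptide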
Target sequence (P30989 whole entry, looked up): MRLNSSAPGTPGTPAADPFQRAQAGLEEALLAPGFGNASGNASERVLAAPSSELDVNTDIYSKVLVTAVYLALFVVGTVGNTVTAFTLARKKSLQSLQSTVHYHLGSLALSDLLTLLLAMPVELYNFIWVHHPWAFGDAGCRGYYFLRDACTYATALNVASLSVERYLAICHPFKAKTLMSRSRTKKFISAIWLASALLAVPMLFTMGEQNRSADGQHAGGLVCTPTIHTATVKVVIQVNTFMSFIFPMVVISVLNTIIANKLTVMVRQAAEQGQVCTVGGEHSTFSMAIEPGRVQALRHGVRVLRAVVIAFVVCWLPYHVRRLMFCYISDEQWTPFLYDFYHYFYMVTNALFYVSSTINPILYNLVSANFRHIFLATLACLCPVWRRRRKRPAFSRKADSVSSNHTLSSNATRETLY
* = called active by the depositor; ? = inconclusive; · = not tested or not shown.

SMILES	H9c2 protect	UBC9 SUMO inh	ALR inh	NTR1 agonist
COc1ccccc1OCC(=O)Nc1ccc(S(=O)(=O)Nc2cc(C)on2)cc1	3	-5	89*	-1
O=c1cc(-c2ccc(O)c(O)c2)oc2cc(O)c(C3OC(CO)C(O)C(O)C3O)c(O)c12 (stereo not given)	0	32	99*	0
Cc1ccc(NC(=S)NNC(=O)c2cn(C)nc2C)cc1	-1	8	97*	3
CC1(c2ccc([N+](=O)[O-])cc2)NC(=O)N(CC(=O)Nc2ccc(N3CCCCC3)cc2)C1=O (stereo not given)	-8	·	25	2
O=C1CN(C(=O)COC(=O)CNC(=O)c2ccc(Br)o2)c2ccccc2N1	1	11	0	0
CN(C(=O)CCNC(=O)Cn1cnc2ccccc2c1=O)c1ccc(F)cc1	-6	7	1	2
Cc1ccc(/C=C/C(=O)Nc2sc3c(c2C#N)CCCC3)o1	2	32	93*	-1
COc1cccc(N2CCN(CC(=O)Nc3ccc(S(=O)(=O)N4CCCCCC4)cc3)CC2)c1	-9	·	·	2
CCc1ccc(-c2nc(CS(=O)CC(=O)NCCc3ccccc3)c(C)o2)cc1 (stereo not given)	-4	7	99*	-1
Cc1ccc(S(=O)(=O)N2CCC(=O)N(C(COCc3cccc(C)c3)C(C)C)CC2)cc1 (stereo not given)	-3	-6	-14	15
CNC(=O)/C(C#N)=C/c1c(N(Cc2ccccc2)Cc2ccccc2)nc2ccccn2c1=O	56*	-11	·	10
C/C(=N/NS(=O)(=O)c1ccc(Br)cc1)c1ccc(C)o1	-3	-1	98*	0
CCn1c(O)c(/C=N/n2cnnc2)sc1=S	0	4	98*	-1
CCCCCCCCCCCCCC(=O)NO	78*	·	·	·
O=C(COC(=O)C1CCCCC1)Nc1ccc(N2CCCCC2)cc1	-7	8	88*	1
Cc1ccc(-c2nc(CS(=O)CC(=O)NCCN3CCOCC3)c(C)o2)cc1 (stereo not given)	-3	11	99*	0
Cc1nn2cc(-c3ccc(N)cc3)nc2s1	0	8	98*	1
COc1cc(/C=C2\N=C3CCCCCN3C2=O)ccc1O	3	-14	99*	1
Nc1cc(=O)[nH]c(SCC(=O)Nc2cccc(Cl)c2)n1	2	6	21	-3
COc1ccc(Cl)cc1NC(=O)CSc1nc(C)cc(C)n1	5	3	·	1
Nc1c(C(=O)N2CCCC2)sc2nc(-c3ccccc3)ccc12	10	28	-4	15
Cc1ccc(-c2nc3cc(N)ccc3o2)cc1Br	-9	29	66	2
O=C(CSc1nc(=O)n2cc(Cl)ccc2n1)Nc1ccc2c(c1)OCO2	-2	·	68	-1
COc1ccc2[nH]c(=S)[nH]c2c1	-5	21	98*	-2
N#Cc1ccc(-c2ccc(OCC(=O)NCCCN3CCCC3=O)cc2)cc1	-18	15	99*	0
SMILES	H9c2 protect	UBC9 SUMO inh	ALR inh	NTR1 agonist
COc1ccccc1N=Nc1ccc(O)c2ncccc12	-3	-27	·	3
CCOC(=O)c1cc(C#N)c(SCC(=O)c2cc(C#N)c(SC)nc2C)[nH]c1=O	76*	24	2	-1
Cc1nnc(SCC(=O)Nc2sc3c(c2C#N)CCCC3)[nH]c1=O	4	9	98*	0
O=C(NC(=S)N1CCCc2ccccc21)c1ccccc1	-24	12	99*	0
Fc1ccc(-c2csc(N3CCSCC3)n2)cc1	-6	-13	0	6
O=C(N/N=C/c1c(O)n(Cc2ccccc2)c(=O)c2ccccc12)c1cccnc1	27	-4	98*	3
CCN(CCNC(=O)C1CCN(S(C)(=O)=O)CC1)c1ccccc1	5	-5	99*	-1
COc1ccc(Cn2c(N)c(S(=O)(=O)c3cccs3)c3nc4ccccc4nc32)cc1	0	4	-10	2
COc1cc(C(=O)Nc2ccc3nc(N4CCOCC4)sc3c2)cc(OC)c1OC	16	·	-6	-1
O=c1[nH]cnc(O)c1C1C=CC=CC=C1	-5	·	·	·
CC1(C)CC(=O)C2=C(C1)Nc1ccccc1NC2c1ccccn1 (stereo not given)	-2	-10	83*	-1
CCOC(=O)N1CCC(NC(=O)C(Cc2ccccc2)NC(=O)c2ccco2)CC1 (stereo not given)	0	-1	·	2
NS(=O)(=O)c1ccc(Nc2nc(-c3ccc(O)cc3O)cs2)cc1	36	20	99*	2
COc1cc(/C=N/NS(=O)(=O)c2ccc(Br)cc2)ccc1O	-6	-12	99*	0
Cn1cccc1/C=C1\SC(=S)N(NC(=O)c2ccccc2O)C1=O	3	-12	3	2
COC(=O)C1=C/CCCN(C(c2ccccc2)c2ccccc2)/C=C\1C(=O)OC	1	·	·	·
CCNC(=O)C1CCCc2c1[nH]c1ccc(Cl)cc21 (stereo not given)	-4	0	52	1
O=C(CSc1nccn1-c1ccc(Cl)cc1)N1CCCc2ccccc21	-2	-19	-23	1
CCS(=O)(=O)C1=NN2C(=N)/C(=C\c3ccc(SCc4ccco4)o3)C(=O)N=C2S1	-5	62*	·	·
CNC1=C(N(C(C)=O)c2ccc(Br)cc2)C(=O)c2ccccc2C1=O	-13	82*	-83	·
COC(=O)C(Cc1ccc(O)cc1)NC(=O)C(C)NC(=O)c1ccc(C(C)(C)C)cc1 (stereo not given)	-2	9	21	1
Fc1ccc(-n2cc(-c3ccccc3)c3c(N4CCOCC4)ncnc32)cc1	58*	4	·	20
CC(NC(=O)COc1ccc(Oc2ccccc2)cc1)C(=O)O (stereo not given)	-4	6	-4	0
CCN(CC)c1ccc(/C=N/NC(=O)c2c(Cl)cnn2C)c(O)c1	40	-14	99*	-1
Cc1nn(-c2ccccc2)cc1/C=N/O	1	24	29	1
SMILES	H9c2 protect	UBC9 SUMO inh	ALR inh	NTR1 agonist
NC(=O)c1ccsc1NC(=O)COC(=O)C1CCCN1C(=O)c1cccs1 (stereo not given)	·	-11	97*	3
Cc1ccc2c(CN3CCC(C(N)=O)CC3)cc(=O)oc2c1C	-2	7	95*	-1
C=CCn1c(SCCN)nnc1-c1cccc(S(=O)(=O)N2CCOCC2)c1	-6	·	·	·
CN(C)CCN[C@H]1CCC2C3CC=C4C[C@@H](O)CC[C@]4(C)C3CC[C@@]21C (stereo not given in full)	-2	·	2	2
O=C(Nc1ccc2c(c1)OCO2)c1cnn2c(C(F)(F)F)cc(-c3ccco3)nc12	93*	-9	-9	5
COc1ccc(/C=N/NC(=O)CCC(=O)Nc2ccc(F)cc2)c(OC)c1	1	18	-5	0
COCCNC(=S)N/N=C/c1ccc(N2CCOCC2)cc1	-4	27	99*	0
COc1cc(NS(=O)(=O)c2ccc(NC(=O)NC3CCCCC3)cc2)nc(OC)n1	-1	-3	98*	2
